Source: PubChem
A selection: hits, their analogues and other compounds. The true share with any hit is near 7.9%.
MARV entry inh: blocks Marburg virus binding to or entry into cells; 1.8% of 300,000 active; AID 540276; Potency, µM (series often up to 37.8 µM), actives largely listed as inhibitors; Marburg virus pseudotyped entry inhibition, cell reporter; calls by dose curve; tested in HEK293 cells
HCV inh: inhibitors of hepatitis C virus infection. Huh7.5.1 HCVcc-Cre infection, luciferase reporter, 44 h. Potency, µM (doses to about 41.8 µM), most hits filed as inhibitors. 3.4% of 340,000 active; active = well fitted inhibition curve with a large enough effect; inconclusive = small, poorly fitted or top-dose-only effect, or another doubt; inactive = no such curve, though single readings can be large or run the other way
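HCVcc-Cre virus at an moi near 0.5 was added right after compound to cells cultured 4 h from seeding (1,000 cells/well). Luciferase activity was determined 44 h later, 15 min after substrate addition at RT.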
FMDV inh: antivirals against foot and mouth disease virus | FMDV antiviral cell-based qHTS | 1.2% of 410,000 active | AID 1159524 | Potency, µM (doses to about 57.9 µM), hits mostly inhibitors; calls by dose curve; tested in HEK293T cells; note: read-out not given here; nearly all actives have a fitted effect of over 45% in size
LASV entry inh: inhibitors of Lassa virus binding or cell entry. Lassa virus pseudotype entry inhibition, cell reporter. Potency, µM (titrated, usually from 37.9 µM), most hits filed as inhibitors. 1.2% of 300,000 active; calls by dose curve; tested in HEK293 cells; note: nearly all actives have a fitted effect of over 50% in size
HCMV inh: inhibitors of human cytomegalovirus; activity change, negative = inhibition, % at 57.5 µM; 4.5% of 410,000 active; HFF cells, HCMV-luciferase reporter, 72 h; hits give low values; in the data active = activity change below about -60%; inconclusive = no clear call, values can overlap the other calls; inactive = above about -39%
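Screen run at 2 compound doses on HFFs infected with reporter HCMV, MOI 1 PFU/cell. Luciferase activity from cell lysates at 72 h post infection gave inhibition relative to buffer-only and Salinomycin wells.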
Hits are given with their value; - = inactive; ? = inconclusive; . = no result given; ! = repeats disagree.

SMILES	MARV entry inh	HCV inh	FMDV inh	LASV entry inh	HCMV inh
Cc1[nH]n(-c2ccccc2)c(=O)c1C(C[N+](=O)[O-])c1ccc(Br)cc1 (stereo unspecified)	-	-	?	?	-104.3
CCNc1c([N+](=O)[O-])c(=O)n(CC)c2ccccc12	-	-	-	-	-
O=C(N/N=C/c1c(O)ccc2ccccc12)c1ccc[n+](CCO)c1	-	-	-	-	-
COC(=O)Cc1c(C)c2ccc(OCC(=O)N3CCC(C)CC3)c(C)c2oc1=O	-	?	35.5µM	-	-
O=C(O)CSc1cc(NS(=O)(=O)c2ccc(Cl)cc2)c2ccccc2c1O	?	?	?	?	-92.5
O=C(/C=C\c1ccco1)Nc1nc(-c2ccc3ccccc3c2)cs1	?	?	?	-	-75.8
CCCCNc1ncnc2c1cnn2-c1ccccc1	10µM	?	-	?	-
Cc1nc(CC(=O)Nc2cc(Cl)ccc2C)cs1	-	.	-	-	?
O=c1cc(CSc2ccccc2)nc(-c2ccccc2)[nH]1	-	-	-	-	-104.6
Oc1[nH]c2ccccc2c1N=Nc1nc(Nc2ccccc2)nc(N2CCOCC2)n1	.	14.1µM	?	.	-102.7
CCOC(=O)Oc1ccc2oc(C)c(C(=O)OCCOC)c2c1	-	-	-	?	-
COc1ccc(/C=C(\C#N)c2nc3ccccc3c(=O)[nH]2)cc1OC	.	.	?	-	-
COc1ccccc1C/C(N)=N/OC(=O)c1cccc([N+](=O)[O-])c1C	?	10µM	-	?	-
Cc1c(C(=O)N(C)C)sc2c1c(=O)n(-c1ccc(Cl)c(Cl)c1)c(=O)n2CC(=O)Nc1cccc(C(F)(F)F)c1	.	.	-	-	-
Cn1cnc([N+](=O)[O-])c1S(=O)(=O)c1ccc(Cl)cc1	?	?	14.1µM	20µM	-
O=C(Cn1nc(-c2ccccc2)nc(Cc2ccccc2)c1=O)Nc1ccccc1	.	.	-	-	-
Fc1ccc(CNC(=S)Nc2cccc(Cl)c2)cc1	-	?	-	?	?
CNC(=S)NNC(=O)c1sccc1OCc1ccc(Cl)cc1Cl	-	-	-	?	-
COc1ccc(-c2nnc(COc3ccc4ccccc4c3)o2)cc1OC	?	?	-	20.6µM	-
COc1ccc(NS(=O)(=O)c2ccc(N3CCCCC3)c(N)c2)cc1	.	2.82µM	-	.	?
Cn1ncc(N=Cc2c(O)ccc3ccccc23)c1C(=O)Nc1cccc(Cl)c1	18.3µM	?	-	?	-
CCN(CC)S(=O)(=O)c1ccc2c(c1)c(=O)c(C(=O)N1CCN(c3cc(C)ccc3C)CC1)cn2C	-	.	-	-	-
Cn1cccc1/C=N/NC(=O)Cc1ccccc1	-	-	-	-	-
CCCCNC(=O)c1nc2ccc(Br)cc2nc1-c1cccc(Br)c1	.	.	.	.	-
COCCOC(=O)c1c(C)oc2ccc(OC(=O)c3c(OC)cccc3OC)cc12	?	7.94µM	?	?	-
SMILES	MARV entry inh	HCV inh	FMDV inh	LASV entry inh	HCMV inh
Cc1ccc(-n2c3nc(=O)[nH]c(=O)c-3cc3cc([N+](=O)[O-])ccc32)cc1	?	-	32µM	?	-
O=C(O)c1ccc(N2CCCCCC2)c(N2C(=O)c3ccccc3C2=O)c1	-	-	-	-	-
CN(C)S(=O)(=O)c1ccc(NC(=O)N2CCN(c3cccc(C(F)(F)F)c3)CC2)cc1	?	11.2µM	28.2µM	?	-79.4
CCOC(=O)CC(=O)CSc1nc2ccccc2c(=O)n1CCc1ccc(S(N)(=O)=O)cc1	.	.	-	-	-
Cc1ccc(-n2nnnc2SCC(=O)NCCc2ccccc2)cc1C	-	.	-	-	-
COc1ccc(-c2cnc(C)o2)cc1S(=O)(=O)Nc1ccc(C)c(N(C)C)c1	.	.	-	-	-
CCn1nc(C)c(/C=N/NC(=O)c2ccc3c(c2)c(C)c(C)n3Cc2ccccc2)c1C	-	10µM	?	-	-
CCOc1cc(/C=C2\C(=O)ON=C2c2ccccc2)ccc1OC	.	-	35.5µM	.	-
OC(CCN1CCCCC1)(c1ccccc1)C1C[C@@H]2C=C[C@H]1C2 (stereo partly specified)	.	?	-	.	-
Cc1cc2c(c(=O)n1Cc1ccccc1)[C@H]1O[C@](c3ccsc3)(Cc3ccccc31)O2	-	.	.	.	.
CCNc1nc(NCc2ccccc2)nc(SCC(=O)Nc2ccccc2)n1	?	25.1µM	?	?	-
COc1ccc(-n2c(C)cc(/C=C/c3nc(O)c([N+](=O)[O-])c(=O)[nH]3)c2C)cc1	-	-	-	-	-61.5
CCCCCCCCC[n+]1cccc2c3ccccc3ccc21	2µM	4.47µM	-	2.82µM	.
COc1ccc(C(O)c2ncc(-c3ccccc3Cl)[nH]2)cc1 (stereo unspecified)	.	.	-	.	-73.6
O=c1[nH]c(=S)[nH]c(O)c1N=Nc1ccc(SC(F)F)cc1	?	-	-	3.98µM	-61.4
O=C(C[C@H]1CC[C@H]2[C@@H](COC[C@@H](O)CN2C(=O)c2cnccn2)O1)NCc1ccc(Oc2ccccc2)cc1	.	.	-	.	-67.9
CCc1ccc(S(=O)(=O)Nc2c(C)nn(C)c2C)cc1	-	12.6µM	?	-	-69.1
COc1ccc(OC)c(CNC(=O)CN(c2ccc(C)cc2)S(=O)(=O)N(C)C)c1	?	.	-	-	-
O=C1C(c2ccccc2)=[N+]([O-])c2ccccc21	.	10µM	?	.	-
CCN(CC)c1ccc(NC(=O)COc2ccc(-n3cnnn3)cc2)cc1	-	22.4µM	-	-	-
Cc1ccc(S(=O)(=O)NC2=C(N3CCN(c4ccccc4F)CC3)C(=O)c3ccccc3C2=O)cc1	?	?	-	?	-
COc1cc(OC)c(C(=O)NC2CCCc3ccccc32)cc1OC (stereo unspecified)	?	-	-	?	-
N#Cc1ccc(C(=O)N2CCC3CC2c2cc(-c4ccc(F)cc4)ccc23)cc1 (stereo unspecified)	.	35.5µM	-	.	-
O=C(O)c1ccc(N/N=C/c2cccc(C(F)(F)F)c2)cc1	.	-	-	.	-
COC(=O)C/C=C\[C@@H](C)[C@@H](/C=N\OC[C@@H](C)[C@H](OCc1ccccc1)C(C)C)NS(=O)(=O)c1ccc(C)cc1	-	.	.	.	.
SMILES	MARV entry inh	HCV inh	FMDV inh	LASV entry inh	HCMV inh
CCCc1cc(=O)n2nc(N3CCC(C(=O)N4CCN(c5cccc(OC)c5)CC4)CC3)sc2n1	.	?	?	.	-70.1
O=C(N/N=C/c1cc(Br)c(O)c(Br)c1O)c1cccnc1	.	?	-	.	-
CC[C@H](C)[C@H](NC(=O)c1ccc(Cl)cc1)C(=O)OCC(=O)c1ccc2c(c1)NC(=O)CO2	?	?	?	?	-86.7
COc1ccccc1NC1=NCCS1	-	-	-	-	-
O=C1c2cccc3c(N4CCCCC4)ccc(c23)C(=O)N1c1ccc(O)cc1	?	-	-	-	-61.7
COc1ccc(O)c(CN2CCC3(CCC(CNC(=O)C4CCCO4)O3)CC2)c1 (stereo unspecified)	.	.	-	.	.
COc1ccc(NS(=O)(=O)c2ccc(N3CCCCC3)c(NC(=O)C(C)NC(N)=O)c2)cc1 (stereo unspecified)	-	?	-	-	-
Cc1cc(C)c(NC2=NCCS2)cc1C	.	.	-	.	-89.0
